# Measurements from the supplement of paper PMC8728848.
# Many of the other results were omitted from the sample, so the strongest signals are more common in it than they were.
# Columns and labels:
# Assay in all cases: glycan array binding signal (z-score within array); higher = stronger binding
# Conditions in all cases: glycan notation: IUPAC condensed, linker removed
# [1] = target: GlcNAc(b1-2)[GlcNAc(b1-6)]Man(a1-6)[GlcNAc(b1-2)Man(a1-3)]Man(b1-4)GlcNAc(b1-4)[Fuc(a1-6)]GlcNAc
# Summary of the method: (§1)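 The Consortium for Functional Glycomics database supplied 3228 glycan arrays, of which those lacking an available protein sequence were dropped. The binding signal, a within-array Z-score, was averaged across arrays of the same protein sequence and across linkers. Negative scores can be read as non-binding.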
# [2] = target: GlcNAc(b1-3)Gal(b1-3)GalNAc
# Summary of the method: as §1
# [3] = target: GlcNAc(b1-3)Gal(b1-4)GlcNAc(b1-3)Gal(b1-4)GlcNAc(b1-2)Man(a1-3)[GlcNAc(b1-3)Gal(b1-4)GlcNAc(b1-3)Gal(b1-4)GlcNAc(b1-2)Man(a1-6)]Man(b1-4)GlcNAc(b1-4)[Fuc(a1-6)]GlcNAc
# Summary of the method: as §1
# [4] = target: GlcNAc(b1-3)Gal(b1-4)GlcNAc(b1-3)GalNAc
# Summary of the method: as §1
# [5] = target: GlcNAc(b1-3)Man
# Summary of the method: as §1
# [6] = target: GlcNAc(b1-4)GlcNAc(b1-4)GlcNAc
# Summary of the method: as §1
# [7] = target: GlcNAc(b1-4)GlcNAc(b1-4)GlcNAc(b1-4)GlcNAc(b1-4)GlcNAc
# Summary of the method: as §1
# [8] = target: GlcNAc(b1-6)Gal(b1-4)GlcNAc
# Summary of the method: as §1
# [9] = target: Kdn(a2-3)Gal(b1-4)Glc
# Summary of the method: as §1
# [10] = target: Man(a1-2)Man(a1-3)[Man(a1-2)Man(a1-6)]Man(a1-6)[Man(a1-2)Man(a1-2)Man(a1-3)]Man(b1-4)GlcNAc(b1-4)GlcNAc
# Summary of the method: as §1
# [11] = target: Man(a1-2)Man(a1-3)[Man(a1-2)Man(a1-6)]Man(a1-6)[Man(a1-3)[Man(a1-6)]Man(a1-6)]Man(b1-4)GlcNAc(b1-4)GlcNAc
# Summary of the method: as §1
# [12] = target: Man(a1-2)Man(a1-3)[Man(a1-6)]Man(a1-6)[Man(a1-2)Man(a1-3)]Man(b1-4)GlcNAc(b1-4)GlcNAc
# Summary of the method: as §1
# [13] = target: Man(a1-2)Man(a1-6)[Man(a1-3)]Man(a1-6)[Man(a1-2)Man(a1-2)Man(a1-3)]Man(b1-4)GlcNAc(b1-4)GlcNAc
# Summary of the method: as §1
# [14] = target: Man(a1-3)[Man(a1-6)]Man(a1-6)[Man(a1-2)Man(a1-3)]Man(b1-4)GlcNAc(b1-4)GlcNAc
# Summary of the method: as §1
# [15] = target: Man(a1-3)[Man(a1-6)]Man(a1-6)[Man(a1-3)]Man(b1-4)GlcNAc(b1-4)GlcNAc
# Summary of the method: as §1
# [16] = target: Man(a1-3)[Man(a1-6)]Man(b1-4)GlcNAc(b1-4)GlcNAc
# Summary of the method: as §1
# [17] = target: Neu5Ac(a2-3)Gal(b1-3)GlcNAc
# Summary of the method: as §1
# [18] = target: Neu5Ac(a2-3)Gal(b1-3)GlcNAc(b1-4)Gal(b1-4)Glc
# Summary of the method: as §1
# [19] = target: Neu5Ac(a2-3)Gal(b1-3)[GlcNAc(b1-6)]GalNAc
# Summary of the method: as §1
# [20] = target: Neu5Ac(a2-3)Gal(b1-3)[Neu5Ac(a2-3)Gal(b1-4)]GlcNAc
# Summary of the method: as §1
# [21] = target: Neu5Ac(a2-3)Gal(b1-3)[Neu5Ac(a2-6)]GlcNAc(b1-3)[Fuc(a1-3)[Gal(b1-4)]GlcNAc(b1-6)]Gal(b1-4)Glc
# Summary of the method: as §1
# [22] = target: Neu5Ac(a2-3)Gal(b1-4)GlcNAc(b1-2)Man(a1-3)[GlcNAc(b1-4)][Neu5Ac(a2-3)Gal(b1-4)GlcNAc(b1-2)Man(a1-6)]Man(b1-4)GlcNAc(b1-4)GlcNAc
# Summary of the method: as §1
# [23] = target: Neu5Ac(a2-3)Gal(b1-4)GlcNAc(b1-2)Man(a1-3)[Neu5Ac(a2-3)Gal(b1-4)GlcNAc(b1-2)Man(a1-6)]Man(b1-4)GlcNAc(b1-4)[Fuc(a1-6)]GlcNAc
# Summary of the method: as §1
# [24] = target: Neu5Ac(a2-3)Gal(b1-4)GlcNAc(b1-3)Gal(b1-4)GlcNAc(b1-3)Gal(b1-4)GlcNAc(b1-2)Man(a1-3)[Neu5Ac(a2-3)Gal(b1-4)GlcNAc(b1-3)Gal(b1-4)GlcNAc(b1-3)Gal(b1-4)GlcNAc(b1-2)Man(a1-6)]GalNAc
# Summary of the method: as §1
# [25] = target: Neu5Ac(a2-3)Gal(b1-4)GlcNAc(b1-3)Gal(b1-4)GlcNAc(b1-3)[Neu5Ac(a2-3)Gal(b1-4)GlcNAc(b1-3)Gal(b1-4)GlcNAc(b1-6)]GalNAc
# Summary of the method: as §1
# [26] = target: Neu5Ac(a2-3)Gal(b1-4)[Fuc(a1-3)]GlcNAc
# Summary of the method: as §1
# [27] = target: Neu5Ac(a2-3)Gal(b1-4)[Fuc(a1-3)]GlcNAc(b1-3)Gal(b1-4)GlcNAc
# Summary of the method: as §1
# [28] = target: Neu5Ac(a2-3)[GalNAc(b1-4)]Gal(b1-4)Glc
# Summary of the method: as §1
# [29] = target: Neu5Ac(a2-6)Gal(b1-4)GlcNAc(b1-2)Man(a1-3)Man(b1-4)GlcNAc(b1-4)GlcNAc
# Summary of the method: as §1
# [30] = target: Neu5Ac(a2-6)Gal(b1-4)GlcNAc(b1-2)Man(a1-3)[GlcNAc(b1-4)][Neu5Ac(a2-6)Gal(b1-4)GlcNAc(b1-2)Man(a1-6)]Man(b1-4)GlcNAc(b1-4)GlcNAc
# Summary of the method: as §1
# [31] = target: Neu5Ac(a2-6)Gal(b1-4)GlcNAc(b1-2)Man(a1-3)[Man(a1-6)]Man(b1-4)GlcNAc(b1-4)GlcNAc
# Summary of the method: as §1
# [32] = target: Neu5Gc(a2-8)Neu5Gc(a2-3)Gal(b1-4)GlcNAc
# Summary of the method: as §1
binder,measurement,setting,value
"UDA (Urtica dioica), P11218 (protein) MMMRFLSAVVIMSSAMAVGLVSAQRCGSQGGGGTCPALWCCSIWGWCGDSEPYCGRTCENKCWSGERSDHRCGAAVGNPPCGQDRCCSVHGWCGGGNDYCSGSKCQYRCSSSVRGPRVALSGNSTANSIGNVVVTEPLFDQMFSHRKDCPSQGFYSYHSFLVAAESFPAFGTIGDVATRKREVAAFLAHISQATSGERSDVENPHAWGLCHINTTTVTENDFCTSSDWPCAAGKKYSPRGPIQLTHNFNYGLAGQAIGEDLIQNPDLVEKDPIISFKTALWFWMSQHDNKPSCHDIVLNANSAANRIPNKGVIGNIISRAFGHDDFAVRSSSIGFYKRYCDMLGVSYGHDLKYWFDNTPSSEFQRIQMRVAA",glycan array binding signal (z-score),[1],-0.162
same,glycan array binding signal (z-score),[2],-0.181
same,glycan array binding signal (z-score),[3],0.026
same,glycan array binding signal (z-score),[4],-0.182
same,glycan array binding signal (z-score),[5],-0.17
same,glycan array binding signal (z-score),[6],2.6
same,glycan array binding signal (z-score),[7],2.39
same,glycan array binding signal (z-score),[8],-0.173
same,glycan array binding signal (z-score),[9],-0.168
same,glycan array binding signal (z-score),[10],4.32
same,glycan array binding signal (z-score),[11],4.79
same,glycan array binding signal (z-score),[12],4.54
same,glycan array binding signal (z-score),[13],8.27
same,glycan array binding signal (z-score),[14],10.8
same,glycan array binding signal (z-score),[15],5.89
same,glycan array binding signal (z-score),[16],6.43
same,glycan array binding signal (z-score),[17],-0.164
same,glycan array binding signal (z-score),[18],-0.174
same,glycan array binding signal (z-score),[19],-0.176
same,glycan array binding signal (z-score),[20],-0.25
same,glycan array binding signal (z-score),[21],-0.177
same,glycan array binding signal (z-score),[22],-0.174
same,glycan array binding signal (z-score),[23],-0.169
same,glycan array binding signal (z-score),[24],-0.024
same,glycan array binding signal (z-score),[25],-0.161
same,glycan array binding signal (z-score),[26],-0.19
same,glycan array binding signal (z-score),[27],-0.171
same,glycan array binding signal (z-score),[28],-0.189
same,glycan array binding signal (z-score),[29],1.69
same,glycan array binding signal (z-score),[30],-0.179
same,glycan array binding signal (z-score),[31],4.09
same,glycan array binding signal (z-score),[32],-0.107
